# Reference: PubChem BioAssay (NCI)
# About 83,000 compounds went through this panel and 20% of them were active in at least one assay; those are over-represented in the sample as a whole.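 Negative percent growth values reflect cell death: -40 means 40% of the cells present at the start died, and -100 means all died.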 Unmarked numbers belong to inactive results. Activity calls are given as the source filed them. How the source made its calls: active means growth percent below 10; inactive means the rest.
# Tests used:
# Test in all cases: NCI-60 one-dose screen, 48 h (100 = growth as untreated, 0 = no growth, -100 = all killed)
# Conditions in all cases: 10 µM unless noted
# [1] = test system: HCT-15 colon
# [2] = test system: HT29 colon
# [3] = test system: SNB-19 CNS
# [4] = test system: U251 CNS
# [5] = test system: PC-3 prostate
# [6] = test system: SK-MEL-5 melanoma
# [7] = test system: UACC-62 melanoma
# [8] = test system: SK-MEL-28 melanoma
# [9] = test system: SK-MEL-2 melanoma
# [10] = test system: EKVX NSCLC
# [11] = test system: SN12C renal
# [12] = test system: UO-31 renal
# [13] = test system: TK-10 renal
# [14] = test system: ACHN renal
# [15] = test system: CAKI-1 renal
# [16] = test system: CCRF-CEM leukemia
# [17] = test system: MOLT-4 leukemia
# [18] = test system: LOX IMVI melanoma
# [19] = test system: A498 renal
Structure (SMILES),growth [1],growth [2],growth [3],growth [4],growth [5],growth [6],growth [7],growth [8],growth [9],growth [10],growth [11],growth [12],growth [13],growth [14],growth [15],growth [16],growth [17],growth [18],growth [19]
O=S(=O)(Nc1ccc2c(c1)OCO2)c1ccc(-c2cnc(C3CC3)o2)cc1,20.3%,14%,38.1%,27.4%,37.9%,30%,33.2%,51.2%,53.5%,43.2%,36.8%,45.5%,73.8%,43.6%,40.8%,27%,31.5%,,
Cc1ccc2c(c1)C13C(=C2Br)CCCN1C(=O)c1ccccc13 (stereo not drawn),73%,98.9%,89.2%,97.5%,67.9%,88%,67.4%,92.5%,100%,91.3%,92.5%,76.5%,99.9%,95.5%,75.8%,79.7%,79.8%,103%,92.4%
O=C(Nc1cccc(Cl)c1)Nc1nc2ccc([N+](=O)[O-])cc2o1,13.7%,14.3%,19.7%,6.13% (active),5.64% (active),-13% (active),2.02% (active),26%,3.62% (active),16.7%,16.8%,24%,8.49% (active),23%,15.8%,10.5%,9.15% (active),,
NC(N)=Nc1ccc(Oc2cccc(NC(N)=Nc3ccc(Cl)c(C(F)(F)F)c3)c2)cn1,85.8%,28.9%,16.6%,25.6%,13.4%,31.9%,40.2%,61.6%,59.5%,65.5%,25.2%,78.9%,69.3%,88.3%,,23.9%,23.6%,-59.8% (active),36.7%
O=C(O)c1cn(C2CC2)c2cc(N3CCN(C(=O)CN4C(=O)CSC4=O)CC3)c(F)cc2c1=O,112%,112%,100%,115%,91.2%,102%,91%,101%,113%,,91.7%,56.4%,73.5%,93.7%,76.2%,,109%,102%,101%
O=C(Nc1ccc(Br)cc1)Nc1nc2ccc([N+](=O)[O-])cc2s1,-11.3% (active),7.76% (active),19.1%,0.478% (active),0.887% (active),-82.2% (active),-19.6% (active),6.25% (active),-22.7% (active),9.52% (active),4.21% (active),5.94% (active),-2.48% (active),3.61% (active),-2.25% (active),10.9%,3.2% (active),,
Cc1[nH]c(C(=O)Nc2ccccc2OCc2cccc(C(=O)N3CCC[C@@H](N)C3)c2)c(Cl)c1Cl,-78.6% (active),-71.9% (active),-84.4% (active),-83.9% (active),-88.9% (active),-97.7% (active),-90.8% (active),-84.6% (active),-74.1% (active),-93.4% (active),-79.4% (active),-89.5% (active),-90.2% (active),-96.4% (active),-92.8% (active),-26.6% (active),-55.2% (active),-90% (active),56.2%
COc1cccc2cc(-c3cc4ccccc4[nH]3)/c(=N\NC(=O)c3ccc(Cl)cc3)oc12,20.3%,67%,47.4%,34.6%,35.3%,48.4%,16.1%,42.6%,68.3%,33.8%,43%,28%,46.7%,17.3%,30.7%,16.6%,15.5%,,
CC(C)(C)c1ccc(C(=O)Nc2nc3ccc(O)cc3s2)cc1,-5.95% (active),2.02% (active),63.5%,59.1%,50.1%,37.5%,45.1%,47.1%,71.4%,47.5%,53.5%,25.5%,74.9%,39%,15.1%,41.9%,33%,10.4%,48.7%
CNC(=O)c1cc(-n2ccc3cc(NC(=O)Nc4ccc(N5CCOCC5)c(C(F)(F)F)c4)ccc32)ccn1,30.2%,19.6%,74.2%,42%,,4.69% (active),13.4%,62.9%,,65.4%,55.3%,35.2%,61.3%,56.9%,41.3%,,13.8%,13.3%,70.7%
COc1cc(OC)c(S(N)(=O)=O)cc1C(C)=O,103%,103%,101%,105%,94.9%,,100%,107%,,102%,97.2%,97.4%,94.9%,107%,95.6%,109%,,105%,
COc1ccc([C@H]2[C@H](O)C(=O)N2c2cc(OC)c(OC)c(OC)c2)cc1F,7.86% (active),-26% (active),27.7%,7.47% (active),19.8%,-30.9% (active),33.3%,63%,-43.3% (active),44.7%,27.3%,34.2%,86.2%,24.6%,29.6%,17.9%,15.2%,-6.07% (active),-26.1% (active)
CCOc1cccc(-c2nc3sccn3c2-c2ccnc(S(C)(=O)=O)n2)c1,76.8%,99.6%,91.8%,103%,,99.3%,89.6%,90.5%,108%,101%,98.4%,97.1%,119%,87.6%,86.3%,99.6%,101%,78.6%,73.3%
CC1(C)CC[C@]2(C(=O)N3CCOCC3)CC[C@]3(C)C(=CC[C@@H]4[C@@]5(C)C/C(=C/c6ccco6)C(=O)C(C)(C)[C@@H]5CC[C@]43C)[C@@H]2C1,81.5%,82.7%,100%,101%,60.3%,94.2%,80.3%,91.6%,,63.4%,86%,49.9%,75.8%,81.7%,37%,,52.3%,63.9%,68.7%
N#Cc1cnc2ccc(-c3cnc4[nH]ncc4c3)cc2c1N1CCc2cc(F)c(Cl)cc21,3.32% (active),2.58% (active),14.2%,20.5%,6.58% (active),-37.2% (active),,31.3%,-5.98% (active),-1.26% (active),9.07% (active),-8.85% (active),13.1%,12.5%,15.1%,,4.01% (active),-9.51% (active),-53.7% (active)
O=S(=O)(Nc1ccc(I)cc1Cl)c1ccc(-c2cnc(C3CC3)o2)cc1,30.7%,15.9%,45.9%,35.2%,34%,40.2%,39%,53.8%,71.6%,54.2%,42.5%,50.9%,89.3%,49.2%,39.1%,25.2%,45%,,
COc1cc(OC)c(S(N)(=O)=O)cc1C(=O)/C=C/c1ccc(C)cc1,6.96% (active),9.47% (active),33.3%,14.5%,19.1%,,33.8%,58.7%,,45.6%,11.4%,34.7%,25.5%,29.7%,21.9%,16.7%,21.1%,1.84% (active),
O=C(Nc1nc2ccc([N+](=O)[O-])cc2s1)Nc1ccccc1Cl,29.5%,53.6%,21.7%,29.2%,17.3%,-22.5% (active),6.62% (active),49.5%,9.56% (active),33.6%,10.4%,31.8%,40.1%,42.7%,21.8%,28.9%,21.8%,,
CS(=O)(=O)Nc1cc(-c2ccc3ncc(C#N)c(Nc4cccc(Cl)c4F)c3c2)cnc1Cl,8.27% (active),2.88% (active),5.43% (active),-8.19% (active),-16.3% (active),-89.9% (active),-32% (active),2.61% (active),-71.3% (active),-5.3% (active),16.1%,-16.1% (active),-31% (active),12.7%,-5.21% (active),2.5% (active),-11.1% (active),-62.2% (active),-50.9% (active)
Cc1cc(C(NC(=O)CCCCCNc2cccc3c2C(=O)N(C2CCC(=O)NC2=O)C3=O)c2ccc3c(c2)OC(F)(F)O3)c(O)c2ncccc12 (stereo not drawn),72.2%,71.8%,51.6%,33.6%,,37%,63.3%,81%,62.6%,71.3%,49.9%,77.2%,93.8%,63.5%,50%,38.6%,42.5%,57.9%,95.1%
COc1ccc2c(c1)Oc1nc(N)c(C#N)c(N)c1C2Sc1ccc(C)cc1 (stereo not drawn),-82.5% (active),-26.8% (active),7.65% (active),0.124% (active),-43.8% (active),-25.1% (active),9.86% (active),-25.9% (active),-36.4% (active),,0.951% (active),-81.6% (active),-23.4% (active),-96.9% (active),-7.52% (active),-16.1% (active),-12.9% (active),-98.4% (active),33.4%
O=S(=O)(Nc1cccc2ccccc12)c1ccc(-c2cnc(C3CC3)o2)cc1,14.3%,16.8%,38.8%,23.8%,16.5%,7.66% (active),37.2%,,72.3%,43.1%,34.3%,43.5%,92.6%,36.9%,29.9%,17.6%,21.8%,,
CN1c2ccccc2Sc2cc(C=C(C#N)C#N)ccc21,101%,111%,97.6%,98%,105%,100%,46.5%,104%,101%,93.6%,92.7%,95.6%,111%,101%,91.8%,102%,84.8%,87.3%,-19% (active)
CC(C)c1ccc(NCc2cn(-c3ccc(C(=O)O)cc3)nc2-c2cc(C(F)(F)F)cc(C(F)(F)F)c2)cc1,73.7%,80.9%,83.8%,86.2%,70.4%,96%,81.9%,93.3%,91.8%,79.2%,85.9%,78.6%,118%,92.6%,63.7%,74.8%,71.6%,91.9%,90%
CS(=O)(=O)c1ccc(-n2cc(/C=N/O)c(-c3ccccc3)n2)cc1,76.6%,97.4%,71.2%,72.1%,71%,21.2%,66.6%,,92.3%,81.7%,89.5%,76%,92.5%,78.4%,73.8%,33.8%,28.7%,-79.5% (active),83.7%
CC(C)(C)c1ccc(C(=O)Nc2sc3c(c2C(N)=O)CC/C(=N\O)C3)cc1,10.4%,5.87% (active),26.7%,17.9%,18.7%,-29.4% (active),12.7%,31.4%,-3.77% (active),25.9%,21.5%,-33.7% (active),32%,12.2%,12.7%,10.1%,15%,3.93% (active),34.6%
CCNC(=O)N1CCc2cc(OC)c(OCCc3ccc(OC)cc3)cc2C1c1ccc([N+](=O)[O-])cc1C (stereo not drawn),7.24% (active),4.69% (active),28.4%,16.4%,23.4%,0.509% (active),30.4%,47.8%,22.3%,42.2%,44%,29.3%,54.8%,30.4%,27.2%,33.4%,26.1%,7.24% (active),-16.8% (active)
Cc1cc(-c2ccc(Cl)cc2)n(Cc2nnc(SCC(=O)Nc3ccc(S(N)(=O)=O)cc3)n2-c2ccc([N+](=O)[O-])cc2)n1,68.3%,90.9%,84.6%,88.4%,56.5%,95.9%,77.4%,97.4%,87%,75.1%,82%,64%,105%,79.1%,71.2%,79.8%,54.4%,88.4%,84.5%
NC(N)=Nc1ccc(Oc2cccc(NC(N)=Nc3ccc(I)cc3F)c2)cc1,86.9%,62.5%,20.7%,47.4%,27.5%,74%,77.8%,85.7%,85.9%,71.6%,54.3%,95.7%,85.7%,101%,,77.3%,78.9%,48%,86.8%
c1cc(-c2nc3ccc4[nH]ncc4c3c3c2CCCC3)[nH]n1,34.8%,63.7%,64.6%,65.7%,57.1%,76.9%,50.7%,94.1%,29.1%,60.8%,75%,50.7%,36%,32.6%,27.6%,46.7%,67.8%,58.4%,16.2%
